Screening data: PubChem BioAssay, National Center for Advancing Translational Sciences (NCATS)
TGFb SMAD3 inh: inhibitors of TGF-b signaling; hit rate 1.2% among 410,000; HepG2 CAGA-GFP TGF-b/SMAD3 reporter, GFP fluorescence, 18 h; TGF-beta stimulated, 500 pg/mL final; Potency, µM (titrated, usually from 46.1 µM), for the others: at the top dose activity, negative = inhibition, usual class: inhibitors; also: % is scaled to controls: 0 for no effect and ±100 for the full control effect; nearly all actives have a fitted effect of over 65% in size
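TGF-beta reporter screen: HEPG2 CAGA-GFP, 1% FBS, 500 pg/mL TGF-beta final, 18 h; per-cell GFP summed per well; curves fitted and categorized by class.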
ATXN viability: viability counter-screen for ATXN expression inhibitors; S2 cells (HEK-293 line with an ATXN2-luciferase reporter) viability, CellTiter-Fluor protease fluorescence, 24 h; Potency, µM (titrated, usually from 56.7 µM), usual class: cytotoxic; hit rate 0.49% among 400,000; AID 651635; also: nearly all actives have a fitted effect of over 40% in size
ATXN2 expr inh: inhibitors of ATXN2 expression | HEK-293 ATXN2-luciferase reporter, luminescence, 24 h | AID 1745845 | hit rate 0.72% among 360,000 | Potency, µM (series often up to 57 µM), for the others: top-dose activity change, negative = inhibition, most hits filed as inhibitors; also: % is scaled to controls: 0 for no effect and ±100 for the full control effect; nearly all actives have a fitted effect of over 55% in size
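ATXN2-luciferase reporter cells (luciferase flanked by upstream and downstream ATXN2 gene portions) were treated 24 h at 37 °C with compounds at up to 57 uM. SteadyGlo luminescence gave expression; GF-AFC fluorescence gave viability.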
HepG2 tox: kills HepG2 cells in TGF-b inhibitor counter-screen. hit rate 0.76% among 410,000. Potency, µM (highest dose often 46.1 µM), for the others: at the highest dose activity change, negative = cytotoxicity, most hits filed as cytotoxic. AID 588856. HepG2 CAGA-GFP viability, ATP luminescence, 18 h
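HepG2 CAGA-GFP cells (1000/well, DMEM with 1% FBS) received compound, then TGF-beta at 500 pg/mL final, and were incubated 18 hours at 37 degrees C. Viability was read by CellTiter-Glo luminescence. Media-only wells were set as complete cell-killing and DMSO as no toxicity.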
Active calls of the source: *; ! = a repeat was not active; [ ] = remark or other dose. Rows were chosen to be rich in hits. Some 2.3% of all compounds tested hit in one or more screens of this group. Calls follow the shape of the dose curve; as a rule, active = well fitted curve in the direction sought with a large enough effect; inconclusive = small, poorly fitted or top-dose-only effect, or another doubt; inactive = no such curve, though single readings can be large; an effect the other way counts as inactive or inconclusive. Potency is read from the fitted curve at half-maximal effect.

What do the screens show for `COc1ccc(CN(C)CC(O)COc2ccc(C(=O)c3ccccc3)cc2)c(OC)c1OC` (stereo not drawn)?
TGFb SMAD3 inh: inconclusive; ATXN viability: inconclusive; ATXN2 expr inh: 0%; HepG2 tox: -34%

Results for COc1ccc(C2CC(=O)Oc3cc(OC)ccc32)cc1 (stereo not drawn) ?
TGFb SMAD3 inh: -2%; ATXN viability: inactive; ATXN2 expr inh: 0%; HepG2 tox: 0%

How did CCCCCCCCCCOC(=O)Cn1c(COc2ccccc2OC)[n+](C)c2ccccc21 do in these assays?
TGFb SMAD3 inh: inconclusive; ATXN viability: inconclusive; ATXN2 expr inh: inconclusive; HepG2 tox: -100%

How did Cc1ccc(NC(=O)CSc2nc3ccccc3c(=O)n2CCCN2CCCCC2)cc1C do in these assays?
TGFb SMAD3 inh: inconclusive; ATXN2 expr inh: inconclusive; HepG2 tox: 18µM*

What do the screens show for `CC(C)c1c(C(=O)NCc2ccncc2)cnn1-c1nccc(-c2cccs2)n1`?
ATXN viability: inactive

What do the screens show for `COc1ccccc1Nc1nn2c(=O)c3ccc(C(=O)N4CCCC(C)C4)cc3nc2s1` (stereo not drawn)?
TGFb SMAD3 inh: -27%; ATXN viability: 32µM*!; ATXN2 expr inh: inconclusive; HepG2 tox: 8%

How did Cc1nc(Nc2cnc(/C=C/c3cc(C(=O)Nc4cccc(C(F)(F)F)c4)ccc3C)cn2)cc(N2CCNCC2)n1 do in these assays?
TGFb SMAD3 inh: inconclusive; ATXN viability: inactive; ATXN2 expr inh: 16µM*; HepG2 tox: -106%

Results for O=C(CCN1C(=O)/C(=C\c2ccccc2F)SC1=S)N1CCCCC1 ?
TGFb SMAD3 inh: -3%; ATXN viability: 20µM*; ATXN2 expr inh: inconclusive; HepG2 tox: 5%

What do the screens show for `O=C(C1CCCN(c2ncnc3c2nc2n3CCCCC2)C1)N1CCN(c2cccc(Cl)c2)CC1` (stereo not drawn)?
TGFb SMAD3 inh: 11µM*; ATXN viability: 14µM*; HepG2 tox: -38%

Results for CCN(CC)c1ccc(/C=C/c2ccncc2)cc1 ?
TGFb SMAD3 inh: 88%; HepG2 tox: -38%

How did Cc1cc(Sc2ncnc(N)c2[N+](=O)[O-])ncn1 do in these assays?
TGFb SMAD3 inh: inconclusive; ATXN viability: inconclusive; ATXN2 expr inh: inconclusive; HepG2 tox: -103%

How did CN(C)CC1CC/C(=C\c2ccc(O)cc2)C1=O (stereo not drawn) do in these assays?
TGFb SMAD3 inh: inconclusive; ATXN2 expr inh: inconclusive; HepG2 tox: -105%

How did C[C@@H]1CCCCO[C@H](CN(C)Cc2ccc(C(=O)O)cc2)[C@@H](C)CN([C@H](C)CO)C(=O)c2cc(N(C)C)ccc2O1 do in these assays?
TGFb SMAD3 inh: -4%; ATXN viability: inactive; ATXN2 expr inh: 3%; HepG2 tox: -26%

What do the screens show for `Cc1ccc(C)c(S(=O)(=O)N2CCN(Cc3ccc(O)c4ncccc34)CC2)c1`?
TGFb SMAD3 inh: inconclusive; ATXN viability: inactive; ATXN2 expr inh: 8.9µM*; HepG2 tox: 5%

How did COc1cc(N2CCC(N3CCN(C)CC3)CC2)ccc1Nc1ncc(Cl)c(Nc2ccccc2S(=O)(=O)C(C)C)n1 do in these assays?
ATXN2 expr inh: 19µM*

Results for C=C1C(=O)[C@]23C[C@H]1CC[C@H]2[C@]1(C)[C@@H](OC(C)=O)CC[C@@](C)(C(=O)O)[C@H]1C[C@@H]3O ?
TGFb SMAD3 inh: 5.6µM*; ATXN2 expr inh: 3.2µM*; HepG2 tox: -79%

Results for COc1ccc(Cn2c(C(=O)O)c(CNCCc3ccccc3Cl)c3ccc(C)cc32)cc1 ?
TGFb SMAD3 inh: inconclusive; ATXN viability: 18µM*; ATXN2 expr inh: inconclusive; HepG2 tox: -31%

Results for Cc1nc(-c2ccc(NC(=O)c3ccco3)cc2)cs1 ?
TGFb SMAD3 inh: -13%; ATXN viability: inactive; ATXN2 expr inh: 4µM*; HepG2 tox: -63%

What do the screens show for `CC(C)(C)CC(C)(C)N=C1Nc2cc(Cl)c(Cl)cc2N[C@]12C[C@H]1CCCC(=O)N3CC[C@@H](C2)[C@@H]13`?
TGFb SMAD3 inh: 7.1µM*; HepG2 tox: -44%

What do the screens show for `COc1cc(/C=C(\C#N)C(=O)NCC2CCCO2)ccc1OCC(N)=O` (stereo not drawn)?
TGFb SMAD3 inh: -3%; ATXN viability: inactive; ATXN2 expr inh: -12%; HepG2 tox: 10µM*

What do the screens show for `O=C(c1cccnc1)C1CCCN(Cc2ccc3c(c2)CN(C(=O)c2cccc(Cl)c2)CCO3)C1` (stereo not drawn)?
ATXN viability: inactive

What do the screens show for `COc1cc(/C=C/c2cc[n+](C)c3ccccc23)cc(OC)c1OC`?
TGFb SMAD3 inh: 7%; HepG2 tox: 10%

What do the screens show for `O=C(Nc1cccnc1)c1cc(Br)c(Br)s1`?
TGFb SMAD3 inh: 11%; ATXN viability: inactive; ATXN2 expr inh: -2%; HepG2 tox: 0%

How did CC1CCC(C(C)C)C(OC(=O)Cn2c(-c3ccc(F)cc3)[n+](C)c3ccccc32)C1 (stereo not drawn) do in these assays?
TGFb SMAD3 inh: 8.9µM*; ATXN viability: inconclusive; ATXN2 expr inh: 8.9µM*; HepG2 tox: -51%

Results for Cc1ccnc2ccc(N)cc12 ?
TGFb SMAD3 inh: -10%; HepG2 tox: -29%

What do the screens show for `O=C(c1cccc(F)c1)N1CCC(N2CCCCCC2)CC1`?
TGFb SMAD3 inh: -3%; ATXN viability: inactive; ATXN2 expr inh: -4%; HepG2 tox: -9%

Results for CCOc1ccc(/C=C/c2ccc3ccccc3n2)cc1OCC ?
TGFb SMAD3 inh: -2%; HepG2 tox: -9%

Results for COc1ccccc1C(=O)N(Cc1cc2cccc(C)c2nc1N1CCC(O)CC1)C1CC1 ?
ATXN viability: inactive

What do the screens show for `CCCCN(C)c1c(C)nc2ccc(C(=O)Nc3cc(-c4ccccc4)ccc3OC)cn12`?
TGFb SMAD3 inh: inconclusive; ATXN viability: inconclusive; ATXN2 expr inh: inconclusive; HepG2 tox: 13µM*

Results for C/C(=N\NC(=O)c1ccccc1Cl)c1ccccn1 ?
TGFb SMAD3 inh: inconclusive; ATXN viability: inconclusive; HepG2 tox: -14%

Results for COc1cccc(CNCCc2c[nH]c3ccccc23)c1OCc1ccc(F)cc1 ?
TGFb SMAD3 inh: inconclusive; ATXN viability: inconclusive; ATXN2 expr inh: 20µM*; HepG2 tox: 13µM*

What do the screens show for `CN(C)CCC(=O)c1ccc(F)cc1`?
TGFb SMAD3 inh: -9%; ATXN viability: inactive; ATXN2 expr inh: 10%; HepG2 tox: -3%

Results for CC(C)CC(N)c1csc(NC(=O)c2cc(C(C)(C)C)nn2Cc2ccccc2)n1 (stereo not drawn) ?
TGFb SMAD3 inh: inconclusive; ATXN2 expr inh: inconclusive; HepG2 tox: 11µM*

How did COc1ccc([N+](=O)[O-])cc1NCc1ccccc1C do in these assays?
TGFb SMAD3 inh: 16%; ATXN viability: inactive; ATXN2 expr inh: -26%; HepG2 tox: -37%

Results for Cc1ccc(C(C)C)c(OCC(O)CN2CCc3ccccc3C2)c1 (stereo not drawn) ?
TGFb SMAD3 inh: inconclusive; ATXN viability: inconclusive; ATXN2 expr inh: inconclusive; HepG2 tox: -43%

How did O=C1C=C(Nc2ccccc2O)c2ccccc2C1=O do in these assays?
TGFb SMAD3 inh: 1.8µM*; ATXN viability: inconclusive; ATXN2 expr inh: 14µM*; HepG2 tox: 2.5µM*

What do the screens show for `CCSc1nnc(SCC(=O)NC2CCCCC2)s1`?
TGFb SMAD3 inh: -10%; ATXN viability: inactive; ATXN2 expr inh: -11%; HepG2 tox: 2µM*
